Screening data (PubChem)
TDP1 cell noCPT: qHTS for Inhibitors of human tyrosyl-DNA phosphodiesterase 1 (TDP1): qHTS in cells in absence of CPT; AID 686978, 2013; hit rate 15% among 420,000; Potency, µM (highest dose often 46.2 µM), hits mostly inhibitors; DT40 Tdp1-/- hTDP1 cells, no CPT, ATP luminescence, 48 h; also: nearly all actives have a fitted effect of over 55% in size
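Cells were dispensed at 400 per well, compounds added by pin tool, plates incubated ≥48 hr at 37 °C, then CellTiter-Glo added for 30 min at room temperature before luminescence reading. Line: DT40 Tdp1-/- complemented with hTDP1; camptothecin omitted.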
Gal4-VP16 FLuc: VP16 counterscreen qHTS for inhibitors of ROR gamma transcriptional activity | Drosophila S2 Gal4-VP16 UAS-luciferase, luminescence, 20 h | Potency, µM (highest dose often 53.6 µM), most hits filed as inhibitors | hit rate 3.5% among 310,000;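 also: Gal4-VP16 expression switched on by copper sulfate through the metallothionein promoter; nearly all actives have a fitted effect of over 50% in size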
RORg inh: qHTS for inhibitors of ROR gamma transcriptional activity; Potency, µM (titrated, usually from 53.6 µM), usual class: inhibitors; Nuclear receptor ROR-gamma (Mus musculus), P51450; Drosophila S2 Gal4-RORgamma UAS-luciferase reporter, 20 h; hit rate 5.4% among 310,000; also: nearly all actives have a fitted effect of over 60% in size
Target sequence (P51450 whole entry, looked up, the tested form may be a part): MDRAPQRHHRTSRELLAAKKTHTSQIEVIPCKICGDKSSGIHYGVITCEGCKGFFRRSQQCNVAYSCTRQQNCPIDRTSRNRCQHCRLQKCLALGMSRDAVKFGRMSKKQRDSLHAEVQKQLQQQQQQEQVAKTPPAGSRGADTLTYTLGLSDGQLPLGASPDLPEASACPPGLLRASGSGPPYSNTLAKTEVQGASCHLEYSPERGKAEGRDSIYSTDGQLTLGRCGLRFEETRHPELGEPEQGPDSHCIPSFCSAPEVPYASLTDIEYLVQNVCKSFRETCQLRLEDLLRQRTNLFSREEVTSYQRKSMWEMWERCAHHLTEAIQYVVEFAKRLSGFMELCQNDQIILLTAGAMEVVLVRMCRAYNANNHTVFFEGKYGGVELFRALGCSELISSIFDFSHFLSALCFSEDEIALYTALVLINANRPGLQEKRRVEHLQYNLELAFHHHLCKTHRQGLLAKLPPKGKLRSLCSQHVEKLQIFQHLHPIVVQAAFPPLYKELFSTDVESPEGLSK
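Luciferase reporter read in Schneider cells carrying Gal4-RORγ (mouse) and UAS-Photinus luciferase; cells given compound 1 h before 700 uM copper sulfate induction, then incubated 20 h at ambient temperature.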
TDP1 inh: qHTS Assay for Inhibitors of Tyrosyl-DNA Phosphodiesterase (TDP1); recombinant TDP1, AlphaScreen DNA substrate cleavage; hit rate 0.28% among 350,000; Potency, µM (highest dose often 130 µM), usual class: inhibitors; AID 485290, 2010; Tyrosyl-DNA phosphodiesterase 1 (Homo sapiens), Q9NUW8; also: nearly all actives have a fitted effect of over 40% in size
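Recombinant human Tdp1 (E. coli-expressed, 1 nM final) preincubated with compounds 15 min at room temperature, then 5'-biotin/3'-phosphotyrosine-FITC DNA substrate (15 nM final) added for 5 min. AlphaScreen beads (10 ug/ml final) added 10 min; cleavage lowers signal.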
DT40 TDP1 CPT: qHTS for Inhibitors of human tyrosyl-DNA phosphodiesterase 1 (TDP1): qHTS in cells in presence of CPT | chicken DT40 Tdp1-/-;hTDP1 cells + 20 nM CPT, ATP luminescence, 48 h | Potency, µM (series often up to 46.2 µM), most hits filed as inhibitors | hit rate 12% among 420,000; also: nearly all actives have a fitted effect of over 55% in size
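Chicken DT40 Tdp1-/- cells complemented with human TDP1, 400 cells/well, exposed to compounds plus 20 nM camptothecin for at least 48 h at 37 C; viability read as ATP content by CellTiter-Glo luminescence.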
Numbers stand for hits; i = inactive; ? = inconclusive; nt = not tested or not shown; [ ] = remark or other dose. Compounds with a hit are over-represented: about 19% of the library has one in this group of screens. Calls follow the shape of the dose curve; as a rule, active = well fitted curve in the direction sought with a large enough effect; inconclusive = small, poorly fitted or top-dose-only effect, or another doubt; inactive = no such curve, though single readings can be large; an effect the other way counts as inactive or inconclusive.

SMILES | TDP1 cell noCPT | Gal4-VP16 FLuc | RORg inh | TDP1 inh | DT40 TDP1 CPT
COc1ccc(/C=N/N=C2/NC(=O)C(c3ccccc3)S2)c(OC)c1 (configuration not stated) | i | i[0.365 µM] | 14.1µM | i | i
CCOC(=O)C(=O)N(C)c1c(CC)nc2c(OCc3ccccc3)cccn12 | i | nt | nt | nt | i
NC(=O)c1nc(N2CCOCC2)nc(N2CCOCC2)n1 | 14.1µM | i | i | i | 14.1µM
CC(C)Cn1nc(NC(=O)c2cccc(Cl)c2)c2cc3ccccc3nc21 | 8.2µM | nt | nt | i | 15µM
NC(=O)c1ccc2c(c1)S(=O)(=O)c1ccccc1C2=O | 16µM | i | i | i | i
Cc1ccc(C2=C(c3ccc([N+](=O)[O-])cc3)C(=O)OC2)cc1C | 18µM | i | i | i | ?
O=C(Cn1cnc2c(OCc3ccccc3)ncnc21)N1CCN(c2ccccn2)CC1 | i | nt | nt | i | i
O=C(c1cc(-c2ccncc2)nc2ccccc12)N1CCN(Cc2ccccc2)CC1 | 21µM | nt | nt | i | 21µM
Cc1cc(C)c2[nH]c(=O)c(CN(Cc3nnnn3C3CCCC3)C3CCCCC3)cc2c1 | i | i | i | i | i
O=C(O/N=C\c1ccc(N2CCOCC2)c([N+](=O)[O-])c1)c1ccc(F)cc1 | i | i | i | i | i
Oc1ccc(C[C@H]2CNC(=S)N2C[C@H]2CCCN2C[C@H](Cc2ccccc2)N2C[C@H](Cc3ccc(O)cc3)N(CC3CCCCCC3)C2=S)cc1 | 16µM | nt | nt | nt | 15µM
COc1ccc(C(=O)N(Cc2ccco2)Cc2cccs2)cc1 | nt | nt | nt | i | nt
COc1ccc(CCNc2nc(-c3ccccc3OC)cc(C(F)(F)F)n2)cc1OC | ? | nt | nt | i | ?
CC(=O)Nc1ccc(NC(=O)CSc2nc(C)nc3sc(C)c(C)c23)cc1 | ? | i | i | i | i
O=c1[nH]c(CSc2cccc[n+]2[O-])nc2ccccc12 | ? | i | ? | i | 10µM
O=C(/C=C/c1ccccc1)c1cccs1 | 9.4µM | i | 22µM | i | 6.7µM
O=C(O)C1CCCN1S(=O)(=O)c1cc(Cl)ccc1Cl (configuration not stated) | i | i | i | i | i
CCN(CC)CCNC(CC(=O)Nc1ccc(Cl)cc1Cl)C(=O)O (configuration not stated) | i | i | i | i | i
Cc1ccccc1C(=O)O/N=C/c1c(N2CCOCC2)n(C)c2ccccc12 | 1.3µM | 2.82µM | 1µM | i | 1.46µM
N#Cc1c(Nc2ccc(Cl)cc2)s[nH]c1=O | 12µM | ? | ? | nt | 15µM
CS(=O)(=O)N(CC(=O)N/N=C/c1cc2c(cc1Br)OCO2)c1ccccc1Br | 14.6µM | i | ? | i | ?
OC1CCCN(C(=S)NCc2ccccc2)C1 (configuration not stated) | i | i | i | i | i
CN(C)CC(=O)N1c2ccccc2CCc2ccc(NC(=O)c3ccc(N)cc3)cc21 | i | 7.08µM | 7.94µM | i | i
CCS(=O)(=O)N1CCc2cc(C(=O)Nc3cccc(C(C)=O)c3)ccc21 | 18µM | nt | nt | i | ?
CC(C)c1ccc(NC(=O)c2cc(S(=O)(=O)NCCc3ccccc3)ccc2F)cc1 | 10µM | nt | nt | i | 15µM
SMILES | TDP1 cell noCPT | Gal4-VP16 FLuc | RORg inh | TDP1 inh | DT40 TDP1 CPT
Cc1cc(C)n(-c2nc3ccccc3c(=O)n2OCCOc2ccccc2)n1 | 18µM | 14µM | ? | i | 12µM
C=CCN(CC=C)S(=O)(=O)c1ccc(C(=O)Nc2nnc(COC)o2)cc1 | 16.4µM | 7.08µM | 2µM | i | ?
CN(CC(=O)Nc1ccc(Cl)c(C(F)(F)F)c1)C(=O)c1cc(=O)[nH]c2ccccc12 | ? | nt | nt | i | ?
CCCc1nc2c3ccccc3ccn2c1Cc1ccccc1 | 20.6µM | nt | nt | nt | 18.4µM
CCN(CC)P(=O)(Nc1ccc(C)cc1Br)c1ccc(N(C)C)cc1NC(=O)c1ccco1 (configuration not stated) | 16µM | i | i | i | ?
Cc1cc(C(F)(F)F)nn1CC(=O)NNC(=S)Nc1ccc(Cl)cc1 | i | i | ? | i | i
CCn1nc(NC(=O)c2ccncc2)c2cc3cc(C)ccc3nc21 | 23µM | i | ? | i | ?
Brc1ccc(-c2nnc3sc(CN4CCCCC4)cn23)cc1 | i | nt | nt | i | i
CCc1cc(C(=O)NCCN2Cc3ccccc3OC(c3ccsc3)C2)n(C)n1 (configuration not stated) | 21µM | nt | nt | nt | ?
O=C(CSc1nnc(COc2cccc3ccccc23)o1)N1c2ccccc2CCc2ccccc21 | ? | i | i | i | ?
Cc1ccc(S(=O)(=O)N2CCCc3cc(NC(=O)c4ccc(Cl)cc4)ccc32)cc1 | ? | nt | nt | i | ?
O=c1c2c3c(sc2n2c(=S)[nH]nc2n1-c1ccccc1)CCC3 | i | i | i | nt | i
COc1cccc(NC(=O)CSC2=Nc3ccccc3C3=NC(CC(=O)NCc4cccs4)C(=O)N23)c1 (configuration not stated) | ? | nt | nt | i | 10µM
CC(C)=CCC/C(C)=C/CNC(=O)C[C@H]1C[C@H](C(=O)N2CCCCC2)[C@@]2(CCc3ccccc3)c3[nH]c4cc(CCC(=O)N(C)C)ccc4c3CCN2C1=O | 8.2µM | nt | nt | i | 10µM
Cn1c(=O)c(=O)n(C)c2cc(S(=O)(=O)N3CCN(c4ccccc4)CC3)ccc21 | i | nt | nt | i | ?
Cc1ccc(C)c(NC(=S)N2CCC(N(C)CC3CCCO3)CC2)c1 (configuration not stated) | i | i | i | i | i
C[C@H](NC(=O)C1CC(=O)N(c2ccc3c(c2)OCO3)C1)C(=O)NC1CCCC1 (some centres not stated) | i | i | i | i | ?
Cc1nn(Cc2ccccc2)c(C)c1C(=O)OCC(=O)c1cc(C)n(C2CC2)c1C | 18µM | i | i | i | 23µM
O=[S@]1Oc2ccccc2-c2ccccc21 | 13µM | nt | nt | nt | ?
COc1cc(SC)ccc1C(=O)NC1CCCc2ccccc21 (configuration not stated) | ? | ? | i | i | ?
CCOC(=O)C(=CNc1cc(C)nn1-c1ccc(C)cc1)C(=O)OCC | 9.2µM | i | i | i | 23.1µM
COc1cc(C(=O)N2CCN(c3ccc(C)cc3C)CC2)cc(OC)c1OC | 3.7µM | i | i | i | 2.9µM
Nc1nc(NCCN2CCOCC2)nc(NCc2ccccc2)c1[N+](=O)[O-] | 18µM | i | i | i | ?
CCCCN1C(=O)C(O)(c2ccccc2)c2cc(Br)ccc21 (configuration not stated) | i | i | i | nt | ?
CSCCC(NC(=O)COc1ccccc1)C(=O)N1CCCC(C(F)(F)F)C1 (configuration not stated) | i | nt | nt | nt | i
O=C(Nc1nc2ccccc2[nH]1)c1ccc(F)c(S(=O)(=O)N2CCOCC2)c1 | ? | ? | 14µM | i | ?
CCCCOc1ccc(N2C(=O)CC(N(CCc3ccccc3)C(=O)/C=C/C(=O)O)C2=O)cc1 (configuration not stated) | i | i | i | i | i
CCOC(=O)Nc1ccc2c(c1)N(CCCN(C)C)c1ccccc1CC2 | ? | i | i | nt | 23.1µM
